According to PubChem BioAssay AID1347416 (National Center for Advancing Translational Sciences (NCATS), 2020):
Screen size: about 4,100 compounds; about 1,600 (39%) were called active. About 25% were inconclusive and are not listed. Calls follow the shape of the dose curve; as a rule, active = well fitted inhibition curve with a large enough effect; inconclusive = small, poorly fitted or top-dose-only effect; inactive = no such curve, though single readings can be large or run the other way. This is one part of the list. Entries that show only a call come without a potency.

test: qHTS Validation assay for Inhibitors of Plasmodium falciparum Dd2 growth in vitro; also: nearly all actives have a fitted effect of over 70% in size; details: P. falciparum Dd2 in RBCs, SYBR Green growth, 72 h; series mostly up to 28.7 µM
Description: Malaria, a parasitic disease spread to humans through the bite of a Plasmodium infected Anopheles mosquito, continues to be a global health burden affecting millions of people, with an estimated 228 million cases and 405,000 deaths in 2018. Concerns about safety and limitations of current antimalarial treatments strongly emphasize the need to develop new therapeutic options. The scarce number of chemotypes and validated drug targets with efficacy against the liver stage, have hindered development of new antimalarials. To address this, a chemoprophylactic drug discovery effort was conducted through a combined phenotypic high-throughput asexual blood stage and liver stage screen, providing a robust foundation to identify liver-stage active lead chemotypes. Compounds were initially screened against Plasmodium falciparum Dd2 strain parasites using a in vitro SYBRGreen-1 based 72 hr proliferation assay to identify novel chemotypes to advance to liver stage assays. NIH/NCATS Early Translation Branch Assay Submitter (PI): Anton Simeonov Ph.D.
[…] Assay Protocol: PROTOCOL TABLE (as described by Inglese et al., 2007) SEQUENCE No. (e.g., 1, 2, 3, etc.); PARAMETER (e.g., Cells, Incubation, Reagent, etc.); VALUE; DESCRIPTION SEQUENCE, Parameter, Description 1; Reagent; 3 uL complete malaria growth medium, 1536 TC treated Black clear bottom plate 2; Controls; 23 nL positive control artesunate (300 nM final) to column 1; Neutral control DMSO to columns 2-4 3; Compound; 23 nL of compounds in dose response concentration (29 uM to 0.5 nM final) 4; Reagent; 5 uL malaria infected red blood cells (2.5% hematocrit final, 0.3% parasitemia 5; Time; 72 hours at 37C (5% O2, 5% CO2, 90% N2; 95% Rh) 6; Reagent; 2 uL lysis buffer/SYBRGreen-1, 25 sec shake immediately following dispense 7; Time; ~16 hours at 37C (5% O2, 5% CO2, 90% N2; 95% Rh) 8; Detector; EnVision (PerkinElmer) bottom read at 485/14nm excitation and 535/25 nm emission NOTES (numbers refer to sequence above): 1; Complete Malaria Growth Media: 1X RPMI-1640 w/L-glutamine, 5.5g/L Albumax II, 367 uM Hypoxanthine, 25 mM HEPES, 0.25% Sodium Bicarbonate, 35 uM Gentamicin sulfate 2; Controls were added using the Kalypsis Pintool (Wako USA) equipped with 1536 pinhead 3; Compounds were added in a 7-point, titration with a high final concentration of 29 uM by Pintool from seven inter-plate titrations of library plates and two DMSO control plates at the beginning and end (see Yasgar et al., 2008). 4; Red blood cells infected with Plasmodium falciparum Dd2 parasites were used. 6; Lysis buffer: 20 mM Tris-HCl, 10 mM EDTA, 0.16% Saponin, 1.6% Triton-X, 10X SYBR Green. REFERENCE: Inglese J, Shamu CE, Guy RK. 2007. Reporting data from high-throughput screening of small-molecule libraries. Nat Chem Biol. doi:10.1038/nchembio0807-438 Yasgar A, Shinn P, Jadhav A, Auld D, Michael S, Zheng W, Austin CP, Inglese J, Simeonov A. 2008. Compound Management for Quantitative High-Throughput Screening. J Lab Autom 13:79-89. doi:10.1016/j.jala.2007.12.004
Potency is read from the fitted curve at half-maximal effect.

| SMILES | Potency |
| --- | --- |
| CCN1CCN(c2cc(C)c3cc(NC(=O)c4cc(OC)cc(OC)c4)ccc3n2)CC1 | 3.35 µM (active) |
| COc1ccc(/C=N/Nc2cc(C)nc3ccccc23)cc1 | 2.11 µM (active) |
| COc1ccc(-c2cc3c(=O)n(CCNC(=O)c4ccc(OC)nc4)ccn3n2)cc1 | inactive |
| COc1ccccc1CN1CCOCC2(C1)CN([S+](=O)([O-])c1ccccc1)C2 | 12.2 µM (active) |
| Cc1cn2nc(C(=O)Nc3ccc4c(c3)OCCO4)cc2c(N2CCCC2)n1 | inactive |
| COc1ccc([C@@H]2CN(C(=O)CCc3c(C)noc3C)C[C@H]2N(C)C)cc1 | inactive |
| CC(C)COC(=O)/C(C#N)=C\c1ccc(-c2ccccc2Cl)o1 | inactive |
| O=C(c1ccccc1F)N1CCCC2(C1)NC(=O)N(Cc1cccc(Cl)c1)C2=O (stereo unspecified) | inactive |
| Cc1nc(N2CCC(C)CC2)c2c(C)c(C(=O)Nc3ccc(C(F)(F)F)cc3)sc2n1 | 7.5 µM (active) |
| CC(C)c1nc2oc3c(NCC4CCCO4)ncnc3c2c2c1CCC2 (stereo unspecified) | inactive |
| c1cncc(-c2nnc(-c3cccnc3)nn2)c1 | inactive |
| COc1ccc2c(c1)C=C([C@@H]1C[C@H]3CN(c4ccccc4)C(=O)[C@]34CCCN14)CO2 | 0.944 µM (active) |
| COc1ccc(-c2noc([C@@H]3CCCN3C(=O)Cc3ccccc3Cl)n2)cc1 | inactive |
| CN(C)c1cccc(C(=O)N2CCC(c3n[nH]c(=O)n3-c3ccccc3)CC2)c1 | inactive |
| O=C(NCc1ccc(F)cc1)c1c2c(nc3ccccc13)C(=O)N(C1CCCCC1)C2 | inactive |
| CCCN(CCC)CCNC(=O)c1cc2c(-c3ccc(Cl)cc3)nn(C)c2s1 | 0.596 µM (active) |

| SMILES | Potency |
| --- | --- |
| Nc1ccc2nc(-c3cccnc3)[nH]c2c1 | inactive |
| O=C(CCS(=O)(=O)c1cc(Br)cc2c1N(C(=O)C1CC1)CC2)Nc1ccc(Br)cc1F | 3.35 µM (active) |
| Cc1cc(NC(=O)CN2CCN(c3ccc(O)cc3)CC2)no1 | 4.73 µM (active) |
| COc1ccc(CNc2ncnc3c2cnn3-c2ccc(C)c(C)c2)cc1 | inactive |
| O=C(Nc1ccc([N+](=O)[O-])cc1)Nc1ccc(OC(F)F)c(Cl)c1 | 2.66 µM (active) |
| COc1ccc(C)cc1NCc1cc(=O)oc2cc(-c3ccccc3)c(O)cc12 | 5.31 µM (active) |
| Cc1ccc(Nc2nc3nonc3nc2Nc2cccc(C(F)(F)F)c2)cc1Cl | 2.11 µM (active) |
| CCCc1noc(-c2cccn3c(CNC(=O)c4ccccc4OCC)nnc23)n1 | inactive |
| Cn1cc(C(=O)N2CCN(c3ccccc3)CC2)c(=O)c2cc(S(=O)(=O)N3CCCC3)ccc21 | inactive |
| Cc1cc(O)c(-c2ccnc3cc(-c4ccccc4)nn23)cc1Cl | 1.88 µM (active) |
| COc1ccc(C2c3ccc(O)cc3Oc3ncn4nc(-c5ccncc5)nc4c32)cc1OC (stereo unspecified) | 15 µM (active) |
| Cc1ccc(-c2nc3ccccc3c(=O)n2O)cc1 | inactive |
| COCCc1noc([C@@H]2CN(Cc3ccc(C)o3)C[C@H]2CO)n1 | inactive |
| COc1cccc(-c2cc3c(=O)n(CCNC(=O)c4cccc5[nH]ccc45)ccn3n2)c1 | inactive |
| COC[C@H]1CCCN1[C@@H]1[C@H](O)[C@H](CO)O[C@@H]1CN(Cc1cccc(Cl)c1)Cc1cccc(Cl)c1 | 10.6 µM (active) |
